One assay has as its target SLC9A7. The assay can be described thus: pooled miR-30 sensor sort-seq; sequence = guide strand. The following applies: shRNA.
For the sequence TAAGACTTGAAAGCTGTCGTTG, the sensor-assay potency score (higher = more potent) was determined as 0.00174.

Turning to TTGGTTATCGTACACCTGGGGA, the sensor-assay potency score (higher = more potent) is -0.959.

For TTGAAAGCTGTCGTTGTTGGGT, the sensor-assay potency score (higher = more potent) was -0.0314.

Take TCGACTTCTTGATTCCACCGAC: the sensor-assay potency score (higher = more potent) was determined as 0.212.

Turning to TAATGAAGCATGAAACAGCAGT, the sensor-assay potency score (higher = more potent) is -0.713.

Take TTTGGTAAACTTAGTCACGTTG: the sensor-assay potency score (higher = more potent) was -0.343.

TTTATCTGAGAGCTGTCCCATA: the sensor-assay potency score (higher = more potent) was -0.106.

On to TCTTCTTTAAGCTGTATCCAGC, for which the sensor-assay potency score (higher = more potent) is -0.509.

For TTCATTCTGGTCCTCTTCGGAG, the sensor-assay potency score (higher = more potent) is -1.15.

As to TTAAGCTGTATCCAGCATGAAA, the sensor-assay potency score (higher = more potent) is -1.54.

TATTCGAAGAACTTTCCGCTGA displayed a sensor-assay potency score (higher = more potent) of 0.32.

As to TACAACACCTGTAAATCCGCAG, the sensor-assay potency score (higher = more potent) is -0.278.

The next assay addresses SLCO4C1. Described as above. The following applies: shRNA.
In the case of TTGTCTGTGATTAACACACCTT, the sensor-assay potency score (higher = more potent) was -0.412.

For the sequence TAGACTAATATATTTGTTCAGT, the sensor-assay potency score (higher = more potent) was -0.742.

As to TTAACTACAATACCTTGCGTGA, the sensor-assay potency score (higher = more potent) was -0.96.

For the sequence TTATTTAAAAAGTATCACCTTA, the sensor-assay potency score (higher = more potent) was found to be 0.0246.

For TATATGATTCAGATACACCAGC, the sensor-assay potency score (higher = more potent) is -0.633.

Take TAACTTTACAAGTAACACTTAT: the sensor-assay potency score (higher = more potent) was -0.974.

Consider TTGAATAATATTATCACAGAAT, for which the sensor-assay potency score (higher = more potent) is -0.992.

Consider TTTGTAAATATGATTGTCCATA, for which the sensor-assay potency score (higher = more potent) was -1.19.

For the origin of these results see the OligoGym collection.
Further: reference of the scale not given here.
